Screening results from PubChem.
Hits are enriched below; roughly 2.4% of the tested compounds scored in any of these assays.
D2 ag-1 – agonists of human D2 dopamine receptor (beta-arrestin); activation, % (no concentration beside the values); P14416; 360,000 tested, 0.084% active; DiscoveRx PathHunter D2 beta-arrestin, luminescence, 90 min; 100% = 57 uM dopamine signal; in the data active = activation above about 40%
Target sequence (P14416 whole entry, looked up): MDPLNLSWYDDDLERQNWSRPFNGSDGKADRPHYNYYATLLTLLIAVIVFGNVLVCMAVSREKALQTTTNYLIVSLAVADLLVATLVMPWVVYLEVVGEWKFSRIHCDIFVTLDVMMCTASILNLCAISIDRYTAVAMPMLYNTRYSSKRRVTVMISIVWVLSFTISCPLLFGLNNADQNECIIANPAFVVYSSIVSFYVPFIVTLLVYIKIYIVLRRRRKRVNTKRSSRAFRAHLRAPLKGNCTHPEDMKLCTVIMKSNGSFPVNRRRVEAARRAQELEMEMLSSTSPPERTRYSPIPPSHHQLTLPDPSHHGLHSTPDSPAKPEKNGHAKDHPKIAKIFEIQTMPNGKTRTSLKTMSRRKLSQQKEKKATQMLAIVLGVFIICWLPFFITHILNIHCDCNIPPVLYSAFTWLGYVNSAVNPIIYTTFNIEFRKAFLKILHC
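DiscoveRx PathHunter D2 beta-arrestin cells (2,100/well) attached overnight, then compound-stimulated 90 min at 37 C in HBSS/10 mM HEPES/0.1% Tween-20 buffer; beta-galactosidase complementation read by luminescence after 1 h at ambient temperature. Dopamine 57 uM final (EC100) as control.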
D2 antag – antagonizes the human D2 dopamine receptor; HEK293 TREx D2 cells, calcium flux, dopamine EC80; inhibition, % at 10 µM; 340,000 tested, 2% active; in the data active = inhibition above about 30%; inactive = below that, where a call was filed; also: 0% is about no effect
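Overnight-induced (tetracycline, 30 C) HEK293 T-REx cells carrying force-coupled D2 receive a no-wash calcium dye, then compound, then EC80 dopamine at 180 s; signals are read kinetically throughout.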
D2 PAM-1 – positively modulates the human D2 dopamine receptor allosterically; 340,000 tested, 0.34% active; P14416; AID 485347; potentiation, % at 10 µM; HEK293 T-REx D2, calcium flux, EC20 dopamine potentiation;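 active = potentiation over 3 SD above the plate norm, cut at about 30% in these data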; also: 0% is about no effect
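Primary screen. Calcium kinetics in induced HEK293 T-REx D2 cells: compound pre-addition 180 s, EC20 dopamine, 180 s more.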
D2 ag-2 – D2 dopamine receptor (human) agonism; 340,000 tested, 0.53% active; HEK293 T-REx D2 cells, calcium flux agonist mode; P14416; activation, % at 2 µM; AID 485358;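 active = activation over 3 SD above normal in the single-dose calcium agonist read, cut at about 30% in these data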; also: 0% is about no effect
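HEK293 Trex D2 cells, tetracycline-induced, o/n 30 C 5% CO2; no-wash Ca dye, RT 30–90 min; 10-cycle baseline, 23 nl cpd added, kinetic Ca read 180 s; agonist hits = positive Ca response.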
D2 PAM-2 – potentiates the human D2 dopamine receptor allosterically. DiscoveRx D2 beta-arrestin cells, luminescence, 90 min; 100% = 57 uM dopamine signal. AID 624464. potentiation, % (concentration not given with the values). 360,000 tested, 0.23% active. P14416; in the data active = potentiation above about 50%
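PathHunter D2 cells, attached overnight at 37 deg C, received compound in DMSO plus dopamine at EC20 (50 nM final) for 90 min at 37 deg C. Beta-arrestin recruitment was read as luminescence after 1 h with detection reagent at ambient temperature.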
Active calls of the source: *.

Results for COc1ccc(C2CN=NC23CCCc2ccccc2C3=O)cc1 (configuration not stated) ?
D2 ag-1: 4; D2 antag: -18; D2 PAM-1: -5; D2 ag-2: -1; D2 PAM-2: 64*

Results for C/C(=N\NC(=S)NCC(C)(C)C)c1cc(F)cc(F)c1O ?
D2 ag-1: 3; D2 antag: 37*; D2 PAM-1: -17; D2 ag-2: 2; D2 PAM-2: -15

Results for c1ccc(CNc2cnccn2)cc1 ?
D2 ag-1: 1; D2 antag: 11; D2 PAM-1: 41*; D2 ag-2: 0; D2 PAM-2: -3

What do the screens show for `COc1ccc(OC)c(C2C(C(=O)c3ccco3)=C(O)C(=O)N2CC2CCCO2)c1` (configuration not stated)?
D2 ag-1: -3; D2 antag: 12; D2 PAM-1: 21; D2 ag-2: -1; D2 PAM-2: -4

Results for Cc1cccc(OCCSc2nc3ccccc3n2CC(=O)N2CCOCC2)c1 ?
D2 PAM-1: 5; D2 ag-2: 5

How did OCC1(Cc2cccc(F)c2)CCN(Cc2ccc3cccc(F)c3n2)CC1 do in these assays?
D2 ag-1: -3; D2 antag: 40*; D2 PAM-1: -19; D2 ag-2: 0; D2 PAM-2: -12

Results for O=C(NCCCN1CCCCC1)c1ccc2c(c1)NC(=O)c1ccccc1S2 ?
D2 ag-1: 1; D2 antag: 11; D2 PAM-1: -18; D2 ag-2: 0; D2 PAM-2: -9

How did CCOc1ccc(NC(=O)N(C)CCc2c(C)nn(C)c2C)cc1 do in these assays?
D2 PAM-1: 5; D2 ag-2: 5

Results for Cc1cc(C)cc(N(C(=O)c2sc(C)nc2C)C(C(=O)NCc2ccco2)c2ccccc2)c1 (configuration not stated) ?
D2 ag-1: 1; D2 antag: -7; D2 PAM-1: 0; D2 ag-2: 0; D2 PAM-2: -13

Results for CC(=O)c1ccc(OCC(O)CN(C)CCOc2ccc(Br)cc2)cc1 (configuration not stated) ?
D2 ag-1: 2; D2 antag: 44*; D2 PAM-1: -26; D2 ag-2: 3; D2 PAM-2: -9

What do the screens show for `O=C(OCc1ccccc1)C1CCN(S(=O)(=O)c2cccs2)CC1`?
D2 ag-1: -3; D2 PAM-2: -6

How did CN(/N=C/c1ccc(-c2ccc([N+](=O)[O-])cc2)o1)c1ccccc1 do in these assays?
D2 ag-1: 0; D2 antag: 8; D2 PAM-1: 10; D2 ag-2: 30*; D2 PAM-2: 0

Results for OC(COc1ccc(F)cc1Cl)CN1CCC(Cc2ccccc2)CC1 (configuration not stated) ?
D2 ag-1: -2; D2 antag: -3; D2 PAM-1: 2; D2 ag-2: 0; D2 PAM-2: -22

Results for O=C(N/N=C/c1ccc(N2CCOCC2)cc1)C1CC1 ?
D2 ag-1: -3; D2 antag: 11; D2 PAM-1: 1; D2 ag-2: 0; D2 PAM-2: -7

What do the screens show for `COc1ccc(C(=O)Nc2nc(C)c(C(C)=O)s2)cc1S(=O)(=O)N1CCOCC1`?
D2 ag-1: -2; D2 antag: 30*; D2 PAM-1: -11; D2 ag-2: 1; D2 PAM-2: -2

How did CC(C)Oc1ccc(C(=O)Nc2nc3ccccc3[nH]2)cc1 do in these assays?
D2 ag-1: -3; D2 antag: -2; D2 PAM-1: 105*; D2 ag-2: 1; D2 PAM-2: 0

What do the screens show for `CCN(Cc1nc(-c2ccc(OC)c(OC)c2)no1)C(=O)c1ccc2c(c1)OCO2`?
D2 ag-1: -3; D2 antag: 37*; D2 PAM-1: 3; D2 ag-2: 0; D2 PAM-2: -10

What do the screens show for `O=C(c1ccc(Br)c([N+](=O)[O-])c1)N1CCN(Cc2ccccc2)CC1`?
D2 ag-1: 0; D2 antag: -5; D2 PAM-1: 4; D2 ag-2: 1; D2 PAM-2: -5

What do the screens show for `CN(C)C(CNC(=S)Nc1cccc(Cl)c1)c1ccccc1` (configuration not stated)?
D2 ag-1: -6; D2 antag: 55*; D2 ag-2: 0; D2 PAM-2: -18

Results for Cc1ccc([N+](=O)[O-])c(OCCCN2CCCCCC2)c1 ?
D2 ag-1: -4; D2 antag: 71*; D2 PAM-1: -27; D2 ag-2: 0; D2 PAM-2: -18

What do the screens show for `CCN(CC)c1ccc(NC(=O)CN2CCN(c3ccccc3OC)CC2)cc1`?
D2 PAM-1: -7; D2 ag-2: -6

What do the screens show for `Cc1sc2ncn(CC(=O)NCc3ccccn3)c(=O)c2c1S(=O)(=O)N1CCOCC1`?
D2 ag-1: 1; D2 antag: -2; D2 PAM-1: 49*; D2 ag-2: 0; D2 PAM-2: -6

How did O=C(O)c1ccc2c(c1)C(=O)N(N1C(=O)c3ccccc3C1=O)C2=O do in these assays?
D2 ag-1: -8; D2 antag: -11; D2 PAM-1: 4; D2 ag-2: 1; D2 PAM-2: 3

Results for O=C(NCC1CCCO1)C(=O)NCC(c1ccco1)N1CCN(c2ccc(F)cc2)CC1 (configuration not stated) ?
D2 ag-1: -3; D2 antag: 9; D2 PAM-1: 5; D2 ag-2: 2; D2 PAM-2: -12

Results for CCc1cc2c(cc3c(=O)n(CC(=O)NCCc4ccc(OC)cc4OC)nc(CC)n32)s1 ?
D2 ag-2: 0

How did Cc1ccc(S(=O)(=O)N2CCN=C2SCc2ccc(Cl)c(Cl)c2)cc1 do in these assays?
D2 ag-1: -2; D2 antag: 30*; D2 PAM-1: -4; D2 ag-2: 1; D2 PAM-2: 4

What do the screens show for `CN(c1ccccc1)S(=O)(=O)c1cccc(NC(=O)CC(C)(C)C)c1`?
D2 ag-1: 0; D2 antag: -6; D2 PAM-1: 4; D2 ag-2: -1; D2 PAM-2: -9

Results for Cc1cccc(N(C(=O)c2sc(C)nc2C)C(C(=O)NCc2ccco2)c2ccccc2)c1 (configuration not stated) ?
D2 ag-1: -3; D2 antag: 45*; D2 PAM-1: 1; D2 ag-2: 0; D2 PAM-2: -5
